Screening results: PubChem BioAssay, University of Kansas High Throughput Screening Laboratory
mHTT CaM bind = disrupts binding of mutant huntingtin to calmodulin; AID 1671202; inhibition, % at 15 µM; AlphaScreen His-mHTT/GST-CaM binding, luminescence; actives 3.6% (n = 190,000); P42858
Pf apPOL block = Pf-apPOL DNA polymerase inhibition; Recombinant Pf-apPOL, molecular beacon fluorescence, 1.5 h; inhibition, % at 10 µM; actives 0.25% (n = 210,000); AID 1794808
Numbers stand for hits; . = inactive; / = no result shown; ! = not confirmed by another sample. Many of the other results were omitted from the sample, so hits are more common in it than they were. No stated cut-off is given here; in the data, active means inhibition above about 50%; inactive means the rest.

SMILES	mHTT CaM bind	Pf apPOL block
COCC(C)NC(=O)C(=O)NCc1ccccc1Cl (stereo unspecified)	.	.
CC(CCc1ccccc1)NC(=O)CC(C(=O)N1CCc2ccccc21)n1ccnc1 (stereo unspecified)	.	.
Cc1ccc(OCc2noc(-c3ccccc3Cl)n2)cc1	.	.
CC(=O)c1cccc(S(=O)(=O)N2CCCC(c3nnc(-c4ccccc4F)s3)C2)c1 (stereo unspecified)	.	.
O=S(=O)(NCC(O)c1ccc(C(F)(F)F)cc1)c1cccnc1 (stereo unspecified)	.	.
O=C(O)c1coc2c1C(=NNc1ccccc1)CCC2	/	.
Cc1cccc(OCC(=O)N2CCC3(CC2)NC(=O)N(Cc2ccc(F)cc2)C3=O)c1	.	.
CN(C)c1ncncc1N1CCC(C(=O)N2CCN(C3CCCCC3)CC2)CC1	.	.
Cc1ccc(COc2ccc3c(=O)c(Oc4cc(C)ccc4C)coc3c2)cc1	.	.
Cc1ccc(NC(=O)C2C(C=C(Cl)Cl)C2(C)C)cc1C (stereo unspecified)	.	.
COc1cc(C2CC(=O)Nc3n[nH]c(-c4ccc(Cl)cc4)c32)cc(OC)c1OC (stereo unspecified)	100	.
Cc1ccc(N2C=C(C#N)S(=O)(=O)c3ccc(Cl)cc32)cc1Cl	.	.
CCC1CCCCN1Cc1ccc([N+](=O)[O-])cc1 (stereo unspecified)	.	.
COc1ccc(CCC(C)Nc2ccc(OC)cc2OC)cc1 (stereo unspecified)	85.1	.
O=C1NC2(CCN(C(=O)NCc3ccc(F)cc3)CC2)Nc2cc(Cl)ccc21	.	.
CCOc1cc(C(=O)Nc2ccc(N3CCCC3)cc2)cc(OCC)c1OCC	79.0	.
O=C1S/C(=C\c2ccc(O)cc2)C(=O)N1CNc1ccc(I)cc1	.	.
CC1=NN(c2ccccc2)C(=O)C1	/	.
O=C(NCc1ccco1)N1CCC2(CC1)Nc1cc(F)ccc1-n1cccc12	.	.
Cc1ccc(CN2C(=O)C(=O)c3cc(Cl)ccc32)cc1	62.0	.
COc1cccc(CN2CCc3c(cc(C(=O)Nc4ccccc4OC)n3C)C2)c1	87.6	.
CCN1c2ccc(C)cc2C(=O)NC12CCN(C(=O)c1ccc3c(c1)OCO3)CC2	.	.
COc1ccc(-c2csc(NC(=O)c3ccc(Br)s3)n2)cc1OC	69.0!	64.0!
CCOc1ccc(N=c2scc(-c3ccc(Br)cc3)n2CCO)cc1	.	.
COc1ccc(-c2nc(C(=O)N3CCCC3)cs2)c(F)c1	.	.
SMILES	mHTT CaM bind	Pf apPOL block
CCSC1=C(C#N)C2(CCCC2)C(C#N)=C(N)N1	.	.
COc1ccc(C(CC(=O)N2CCCC2)c2c[nH]c3ccccc23)cc1 (stereo unspecified)	91.2	.
COc1ccc(-c2ccc(OC)c([C@H]3[C@@H]4C=CCC[C@@]4(C)C(=O)N3Cc3ccccc3)c2)cc1	.	.
COc1cccc(C2C(C#N)=C(N)OC3=C2C(=O)CCC3)c1 (stereo unspecified)	.	.
COc1cc(OC)c(CNc2ccc(F)c(F)c2)cc1Br	.	.
CN(C)c1ccc(C(=O)Nc2cc(-c3ccccn3)no2)cc1	.	.
CC(C)NC(=O)C1CCN(c2nc3ccccc3[nH]2)CC1	.	.
COc1ccc(C(C)NC(=O)c2cc3ccccn3c2)cc1 (stereo unspecified)	.	.
COc1ccc(C2=C/C(=C\c3cccc(OC)c3OC)C(=O)O2)c(OC)c1	.	.
O=C1OCCN1C(=O)[C@H]1[C@H](c2ccc(Cl)cc2)C(c2ccccc2)=NN1c1ccc(Br)cc1	64.6	.
CC(=O)Nc1ccc(C(=O)Nc2ccccc2C)cc1	.	.
O=C1C(N2CCCC2)=C(N2CCN(S(=O)(=O)c3ccccc3)CC2)C(=O)c2ccccc21	80	.
Cc1ccc2[nH]cc(CCN3CC(C(=O)Nc4ccccc4C)CC3=O)c2c1 (stereo unspecified)	.	.
CC(=O)Nc1cc(C(=O)N2CCCCCC2)c2ccc(C)nc2c1	.	.
COc1cc(C(Nc2cccc(C)n2)c2ccc3ccc(C)nc3c2O)ccc1O (stereo unspecified)	97	.
CN(C)S(=O)(=O)c1ccc(C(=O)N2Cc3nn(C(C)(C)C)c(-n4cccc4)c3C2)cc1	53.8	.
O=[N+]([O-])c1ccc(NNc2ccccc2)c([N+](=O)[O-])c1	69.3	/
Cc1cc(N2C(=O)c3cc(Cl)c(Cl)cc3C2=O)no1	.	.
C1=C(c2ccc3c(c2)c2c4n3CCNC4CCC2)CCC1 (stereo unspecified)	55	.
COc1ccc(Cl)cc1C(=O)N1CCN(c2cc(-n3nc(C)cc3C)nc(C)n2)CC1	.	.
COc1ccccc1C=C1Oc2c(ccc3c2CN(c2ccc4c(c2)OCCO4)CO3)C1=O	.	.
CCC(C)NC(=O)C1CCN(c2ccc(C)c(F)c2)C1=O (stereo unspecified)	.	.
COc1ccc(OCCNc2ccc(C(F)(F)F)cc2[N+](=O)[O-])cc1	.	.
O=C(Nc1ccccc1)N1CCc2[nH]cnc2C1c1ccccc1 (stereo unspecified)	.	.
COc1ccccc1N1CCN(C(=O)C2CCCc3c2[nH]c2ccccc32)CC1 (stereo unspecified)	59	.
SMILES	mHTT CaM bind	Pf apPOL block
O=C(c1ccccc1F)n1cnc2ccccc21	.	.
Cc1cc(C(=O)Nc2nc(-c3ccccn3)cs2)on1	100	.
COc1cc(/C=C2\CC/C(=C\c3ccc(O)c(OC)c3)C2=O)ccc1O	61	.
COc1ccc(OC)c(C2CC(=O)Nc3n[nH]c(-c4ccccc4)c32)c1 (stereo unspecified)	94	.
Cc1ccnc(NC(c2cccc(O)c2)c2ccc3ccc(C)nc3c2O)c1 (stereo unspecified)	93	.
CCCCNC(=O)c1c(Cl)nc(Cl)c([N+](=O)[O-])c1Cl	94	.
COC(CNC(=O)c1ccc2c(c1)ncn2-c1ccc(C)c(Cl)c1)OC	.	.
O=[N+]([O-])c1ccc(N=Cc2cc3c(cc2[N+](=O)[O-])OCO3)c(Br)c1	.	.
Cc1cc(-n2c(C)nc3ccccc3c2=O)ccc1NC(=O)Cc1cccs1	.	.
COc1ccc(CN2C[C@H](Cc3ccccc3)[C@@H](CC(=O)Nc3ccccc3)C2=O)cc1	68.2	.
COc1cc(O)c(C(CCN2CCCC2)c2ccc(N(C)C)cc2)c(OC)c1 (stereo unspecified)	60.5	.
CC(=O)OCC1=C(C(=O)O)N2C(=O)C(NC(=O)C(C)n3cc([N+](=O)[O-])cn3)C2SC1 (stereo unspecified)	.	/
O=C(O)CCCC(=O)Nc1nccs1	.	.
Cc1c(Br)c([N+](=O)[O-])nn1CC(=O)NC(C)C1CC2CCC1C2 (stereo unspecified)	.	/
CN(C)CCNC(=O)c1ccc(S(=O)(=O)N2CCCCC2)cc1	.	.
Nc1cc(Br)cc2cccnc12	.	.
O=C(CN1CCC2(CC1)N=C(c1ccc(F)cc1)C(=O)N2)Nc1ccccc1	.	.
COc1ccc(OC)c(S(=O)(=O)NCCC2CCN(C(=O)c3ccccc3)CC2)c1	63.5	.
CC(=O)c1cc2c(cc1NC(=O)CSc1nc3[nH]ncc3c(=O)n1-c1ccccc1)OCO2	.	.
COc1ccc(NC(=O)c2cc3c(n2C)CCN(Cc2ccc(C)cc2)C3)cc1OC	50.1	.
Cc1onc(-c2ccccc2Cl)c1C(=O)Nc1ccc2c(c1)OCCO2	.	.
CCc1nc(-c2c(C)cc(C)nc2NC(=O)c2ccc(C)cc2)no1	.	.
Cc1ccccc1NC(=O)CCN1CCN(c2ccccc2F)CC1	.	.
N#Cc1ccc(C(=O)Nc2nnc3ccccn23)cc1	.	.
CCOc1ccc(NC(=O)C2CN(C(=O)c3ccncc3)CC23CCCCC3)cc1 (stereo unspecified)	.	.
